Shiga toxin inh: inhibitors of Shiga toxin in Vero cells. Vero cells, Shiga toxin protein synthesis inhibition reporter. inhibition, % at 38.7 µM. hit rate 9.2% among 290,000. AID 2315; in the data active means inhibition mostly above about 28%, no sharp cut-off; inactive means mostly below about 43%
Pf growth 48h: inhibits P. falciparum growth in the first generation, 48 h; P. falciparum luciferase growth in erythrocytes, 48 h; hit rate 5.9% among 310,000; Potency, µM (top dose mostly 28.7 µM), most hits filed as inhibitors; active means well fitted inhibition curve with a large enough effect; inconclusive means small, poorly fitted or top-dose-only effect, or another doubt; inactive means no such curve, though single readings can be large or run the other way
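Luciferase-expressing P. falciparum in infected erythrocytes (2% hematocrit, 0.1% parasitemia final) in RPMI 1640/0.5% Albumax were exposed to compound for 48 hours at 37 C, 5% CO2; growth read as luminescence.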
Cycloheximide cs: counter-screen hit for Shiga toxin inhibitors, cycloheximide; cell reporter, cycloheximide protein synthesis inhibition counterscreen; max response, %; hit rate 12% among 300,000; AID 2314; in the data active means max response mostly above about 13%, no sharp cut-off; inactive means mostly below about 14%; further: read at 38.3 µM for the half of the compounds with a filed dose
Pf growth 96h: inhibits malaria parasite growth, 96 h; P. falciparum luciferase reporter growth, 96 h; Potency, µM (highest dose often 28.7 µM), usual class: inhibitors; hit rate 6.9% among 320,000; AID 504834; active means well fitted inhibition curve with a large enough effect; inconclusive means small, poorly fitted or top-dose-only effect, or another doubt; inactive means no such curve, though single readings can be large or run the other way
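Two-generation exposure (96 h) targets delayed-death phenotype. Reporter parasites carrying integrated firefly luciferase, in red cells at 2% hematocrit and 0.05% parasitemia final, kept at 37 C, 5% CO2; luminescence loss indicates inhibition.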
NS1 function inh: blocks influenza NS1 protein function. Potency, µM (series often up to 46.1 µM). hit rate 0.4% among 270,000. AID 2326; further: actives are rising curves; nearly all actives have a fitted effect of over 50% in size
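Read-out: OD600 growth recovery of NS1-expressing budding yeast. Cells grown overnight at 30C in -URA glucose medium, washed, resuspended and diluted 1:100 in 2% galactose assay medium, pH 6.0. Same strain lacking NS1 served as positive control.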
SARS PLP yeast: SARS-CoV PLP inhibition in yeast; AID 485353; hit rate 0.19% among 330,000; S. cerevisiae expressing SARS-CoV PLpro, growth rescue; Potency, µM (series often up to 32.9 µM), most hits filed as activators; further: nearly all actives have a fitted effect of over 55% in size
Hits are given with their value; [ ] = dose if it differs, or a comment. A selection: hits, their analogues and other compounds. The true share with any hit is near 21%. Unless noted, the call rests on the fitted dose curve.

For COc1ccccc1NC(=O)Nc1nc(CC(=O)Nc2ccc(F)cc2)cs1 the results were Pf growth 48h inconclusive, Pf growth 96h inconclusive and SARS PLP yeast inactive.
`Brc1cccc(OCCCCn2cncn2)c1` gave Shiga toxin inh inactive, Pf growth 48h inactive, Cycloheximide cs inactive, Pf growth 96h inactive, NS1 function inh inactive and SARS PLP yeast inactive.
For OC(CON=C1c2ccccc2-c2ccccc21)CN1CCNCC1 (stereo not drawn) the results were Shiga toxin inh inactive, Pf growth 48h inconclusive, Cycloheximide cs inactive, Pf growth 96h inconclusive and SARS PLP yeast inactive.
Screening CC(=O)Nc1ccc(C(=O)Nc2ccc3c(c2)OCO3)cc1 returned Shiga toxin inh 57, Pf growth 48h inactive, Cycloheximide cs 18, Pf growth 96h 2.3µM, NS1 function inh inactive and SARS PLP yeast inactive.
`CCC(C)N1CC(=O)N2C(c3ccc(OC)cc3OC)c3[nH]c4ccccc4c3C[C@H]2C1=O` (stereo partly drawn) gave Shiga toxin inh inactive, Pf growth 48h inconclusive, Cycloheximide cs inactive, Pf growth 96h inconclusive, NS1 function inh inactive and SARS PLP yeast inactive.
`Cc1ccc(N=Cc2c(O)c3ccccc3oc2=O)c(C)c1` gave Shiga toxin inh inactive, Pf growth 48h inactive, Cycloheximide cs 30, Pf growth 96h inactive, NS1 function inh inactive and SARS PLP yeast inactive.
`Nc1nc(-c2cccnc2)nn1C(=O)c1ccc(F)cc1` gave Shiga toxin inh inactive, Pf growth 48h inactive, Cycloheximide cs inactive, Pf growth 96h inconclusive, NS1 function inh inactive and SARS PLP yeast inactive.
For COc1ccccc1N1CCN(S(=O)(=O)Cc2ccccc2Cl)CC1 the results were Shiga toxin inh inactive, Pf growth 48h inconclusive, Cycloheximide cs inactive, Pf growth 96h inactive and NS1 function inh inactive.
For O=C(Nc1ccc(Oc2nnc(-c3ccccc3)c3ccccc23)cc1)c1ccccc1 the results were Shiga toxin inh inactive, Pf growth 48h 10.4µM, Cycloheximide cs inactive, Pf growth 96h inactive, NS1 function inh inactive and SARS PLP yeast inactive.
For Cc1c(CNCCc2ccc(Cl)cc2)c(C(=O)O)c(C)n1Cc1ccccc1 the results were Shiga toxin inh inactive, Pf growth 48h inactive, Cycloheximide cs inactive, Pf growth 96h inactive and SARS PLP yeast inactive.
For COc1ccc(N=C(C)c2c(O)[nH]c(=O)[nH]c2=O)cc1 the results were Shiga toxin inh inactive, Pf growth 48h inactive, Cycloheximide cs inactive, Pf growth 96h inactive, NS1 function inh inactive and SARS PLP yeast inactive.
CCCc1nnc(-c2ccc(OC)cc2)o1 was read as Shiga toxin inh active, Pf growth 48h inactive, Cycloheximide cs 34, Pf growth 96h inactive, NS1 function inh inactive and SARS PLP yeast inactive.
For Cc1cc(C)n(C2CC(=O)N(c3ccc(Cl)c(Cl)c3)C2=O)n1 (stereo not drawn) the results were Shiga toxin inh inactive, Pf growth 48h inactive, Cycloheximide cs inactive, Pf growth 96h inactive, NS1 function inh inactive and SARS PLP yeast inactive.
CC(C)(C)NC(=O)/C=C/c1cccs1 was read as Shiga toxin inh inactive, Pf growth 48h inactive, Cycloheximide cs 17, Pf growth 96h inactive and SARS PLP yeast inactive.
For O=C(NCCCc1ccccc1)c1cccc([N+](=O)[O-])c1 the results were Shiga toxin inh inactive, Pf growth 48h inactive, Cycloheximide cs 22.0, Pf growth 96h inactive, NS1 function inh inactive and SARS PLP yeast inactive.
For O=C(NCCc1ccc(Cl)cc1)Nc1cccc(Cl)c1 the results were Shiga toxin inh 37.1, Pf growth 48h inconclusive, Cycloheximide cs inactive, Pf growth 96h inactive, NS1 function inh inactive and SARS PLP yeast inactive.
O=C1NC(=Nc2ccccc2)S/C1=C\c1cccn1-c1ccccc1 was read as Shiga toxin inh 61, Cycloheximide cs 47, Pf growth 96h inconclusive, NS1 function inh inactive and SARS PLP yeast inactive.
`Cc1nc(N2CCC(C)CC2)c2c(C)c(C(=O)Nc3ccccc3C(F)(F)F)sc2n1` gave Shiga toxin inh inactive, Pf growth 48h inactive, Cycloheximide cs inactive, Pf growth 96h inconclusive, NS1 function inh inactive and SARS PLP yeast inactive.
Screening Cc1ccc(CC(=O)N(C)CC(=O)Nc2ccc(N3CCOCC3)cc2)cc1C returned Pf growth 48h inconclusive, Pf growth 96h inactive and SARS PLP yeast inactive.
For COc1ccc(N2CC(O)=C(c3nc(-c4ccc(Br)cc4)cs3)C2=N)cc1 the results were Shiga toxin inh inactive, Pf growth 48h inactive, Cycloheximide cs inactive, Pf growth 96h inactive and SARS PLP yeast inactive.
For Cc1ccccc1NC1c2ccccc2C(=O)N1Cc1ccco1 (stereo not drawn) the results were Shiga toxin inh inactive, Cycloheximide cs inactive, Pf growth 96h 8.28µM, NS1 function inh inactive and SARS PLP yeast inactive.
Screening Cc1cc(C(=O)NN=C2CCCCCC2)c(C)o1 returned Shiga toxin inh 52.3, Pf growth 48h inactive, Cycloheximide cs 24.9, Pf growth 96h inactive, NS1 function inh inactive and SARS PLP yeast inactive.
Cc1[nH]c(-c2ccc(F)cc2)cc1C(=O)N1CCN(c2cccc(Cl)c2)CC1 was read as Shiga toxin inh inactive, Pf growth 48h inconclusive, Cycloheximide cs inactive, Pf growth 96h inactive, NS1 function inh inactive and SARS PLP yeast inactive.
Screening COc1cc(C2CC(=O)C=C(O)C2)cc(OC)c1OC (stereo not drawn) returned Shiga toxin inh inactive, Pf growth 48h 5.86µM, Cycloheximide cs inactive, Pf growth 96h inconclusive, NS1 function inh inactive and SARS PLP yeast inactive.
CCN(CC)S(=O)(=O)c1ccc(-c2nnc(SCC(=O)N3CCOCC3)o2)cc1 was read as Shiga toxin inh inactive, Pf growth 48h inconclusive, Cycloheximide cs inactive, Pf growth 96h 8.28µM, NS1 function inh inactive and SARS PLP yeast inactive.
`Cc1[nH]n(C(N)=S)c(=O)c1N=Nc1ccc(S(=O)(=O)N2CCCCCC2)cc1` gave Shiga toxin inh inactive, Cycloheximide cs inactive, Pf growth 96h inactive, NS1 function inh inactive and SARS PLP yeast inconclusive.
`CCCOC(=O)c1ccc(Oc2coc3c(CN(CC)CC)c(O)ccc3c2=O)cc1` gave Shiga toxin inh inactive, Pf growth 48h inconclusive, Cycloheximide cs inactive, Pf growth 96h 12µM, NS1 function inh inactive and SARS PLP yeast inactive.
Cc1cccc(OCC(=O)Nc2ccncc2)c1C was read as Shiga toxin inh inactive, Pf growth 48h inactive, Cycloheximide cs 12, Pf growth 96h inactive, NS1 function inh inactive and SARS PLP yeast inactive.
Screening O=C(O)c1ccc(N/N=C/c2ccc(-c3cc(Cl)ccc3Cl)o2)cc1 returned Shiga toxin inh 112.1, Pf growth 48h inactive, Cycloheximide cs 81.4, Pf growth 96h inactive, NS1 function inh inactive and SARS PLP yeast inactive.
COc1cccc(CCNCc2cccc(C(F)(F)F)c2)c1 was read as Shiga toxin inh inactive, Pf growth 48h inactive, Cycloheximide cs inactive, Pf growth 96h inactive[1.15 µM] and SARS PLP yeast inactive.
CCC(=O)c1ccc(OCC(=O)Nc2nc(-c3cccnc3)cs2)cc1 was read as Pf growth 48h inconclusive, Pf growth 96h inconclusive and SARS PLP yeast inactive.
`CC(=O)Nc1ccc(S(=O)(=O)NCCSCc2ccc(Cl)cc2Cl)cc1` gave Shiga toxin inh inactive, Pf growth 48h inactive, Cycloheximide cs inactive, Pf growth 96h inconclusive, NS1 function inh inactive and SARS PLP yeast inactive.
`N#Cc1ccccc1S(=O)(=O)N1CCN(C(=O)C2CCC2)CC1` gave Pf growth 48h inactive and Pf growth 96h inactive.

Compound activity (PubChem)
